The text below walks through data of PubChem BioAssay AID1347056 (Sanford-Burnham Center for Chemical Genomics, 2019).

Each structure is given as a SMILES string. Where “and” joins values, the source holds several entries; their conditions need not be identical. Identical values can stand only once. About 3,600 (1%) of roughly 360,000 compounds were called active.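 Rule for the calls: active = compounds whose plate-normalised and pattern-corrected inhibition of the luciferase reporter signal at the single screening dose is 50% or more; inactive = the rest.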 The entries come from a sample that favours actives as a whole.

This test can be described thus: inhibitors of TROY-driven NF-kB signaling, primary screen, Q293 LMP1-TROYcd cells, NF-kB luciferase, uHTS (AID 1347056). The note with it: Q293 LMP1-TROYcd NF-kB luciferase reporter, 4 h; at 10 µM; stronger effect = higher value.
On to `O=C(COC(=O)c1ccc(Cl)nc1)NCc1ccc2c(c1)OCO2`, for which the inhibition was -7.63% (inactive).
Consider `O=C1CCCN1C(=O)COc1ccc([N+](=O)[O-])cc1`, for which the inhibition was 9.48% (inactive).
On to `COCCN(C(=O)CCC(=O)Nc1ccccn1)C(C(=O)NCCC(C)C)c1ccc(OC)cc1` (stereo not drawn), for which the inhibition was 5.49% (inactive).
Turning to `C=CC[n+]1c(-c2ccc(C)cc2)csc1NNC(=O)Nc1ccccc1`, the inhibition was 25.5% (inactive).
With `COc1cc(SC)ccc1C(=O)Nc1nc(C)cs1`, the inhibition is 85.8% (active).
`CS(=O)(=O)N(CC(=O)N1CCN(Cc2ccccc2)CC1)c1ccc2c(c1)OCCO2`: the inhibition is 19.4% (inactive).
As to `O=C(Cc1cccc2ccccc12)NCCC1=CCCCC1`, the inhibition is 80.3% (active).
For the molecule `Cc1cccc(CN2CCC(CNC(=O)Nc3ccc(F)c(Cl)c3)CC2)c1`, the inhibition is 12.4% (inactive).
With `CC(C)=CCCC1(C)C=Cc2c(ccc3c2[nH]c2cc(O)c(C)cc23)O1` (stereo not drawn), the inhibition was 56.8% (active).
With `COc1ccccc1N=Cc1c(O)c2ccccc2oc1=O`, the inhibition was 68.1% (active).
For the molecule `C/C(CC(=O)NCc1ccc(Cl)cc1)=N\NC(=O)COc1ccc(C)cc1Br`, the inhibition is -10.5% (inactive).
`COc1ccc(S(=O)(=O)N2CCN(C)CC2)c(C)c1`: the inhibition is -7.28% (inactive).
In the case of `CCN1CCN(C(=O)C2(NC(=O)Nc3cccc(F)c3)CCCCC2)CC1`, the inhibition is 7.69% (inactive).
The same measure for `Cc1nc(Nc2ccc(S(=O)(=O)N3CCCC3)cc2)c2nnn(Cc3ccccc3)c2n1`: 22.5% (inactive); for `CC1(C)CC(N2CCN(C(c3ccccc3)c3ccccc3)CC2)=CC(=[N+]2CCCCC2)C1`: 58.6% (active); for `CC(=O)Nc1ccc(S(=O)(=O)NC2Cc3ccccc3C2)cc1`: -3.14% (inactive).
As to `C#C[C@]1(O)CC[C@H]2[C@@H]3CCC4=CC(=O)CC[C@@H]4[C@H]3CC[C@@]21CC`, the inhibition is -7.9% (inactive) and -4.22% (inactive).
The figure for `O=C(C1CCCN(S(=O)(=O)c2ccccc2)C1)N1CCN(c2ccc(F)cc2)CC1` (stereo not drawn) is 3.28% (inactive); for `CN(C)c1nc(=Nc2cccc(Cl)c2)ss1` it is -31.5% (inactive).
Regarding `Cc1ccc(C(=O)O/N=C(\N)c2ccccn2)cc1Cl`, the inhibition was 72.9% (active).
As for `Cc1cccc(NC(=S)NCc2ccc3[nH]c4c(c3c2)CCCC4)c1`, the inhibition is 63.8% (active).
On to `Cc1nnc(SC(C(=O)c2ccccc2)c2ccccc2)[nH]c1=O` (stereo not drawn), for which the inhibition was 14.7% (inactive).
Take `CCOC(=O)/C(=C\c1ccc([N+](=O)[O-])cc1)C(=O)c1cc(C(C)=O)c(Nc2ccccc2)s1`: the inhibition is 1.46% (inactive).
`O=C(Nc1ccc(Cl)cc1)/C(=C1\CCCN1)[N+](=O)[O-]`: the inhibition is -75.7% (inactive).
On to `Cc1cccc(NS(=O)(=O)c2ccc(-c3cnc(C4CC4)o3)cc2)c1`, for which the inhibition is 50.5% (active).
Consider `CN(CCO)c1ccc(/C=N/Nc2nncc3ccccc23)cc1`, for which the inhibition is -22.8% (inactive).
As to `Cc1ccccc1OCC(=O)Nc1ccc(N2CCN(C(=O)C(C)C)CC2)c(Cl)c1`, the inhibition was 52.5% (active).
On to `CCN(CC)C(=O)C1CCC(C)(C(=O)O)C1(C)C` (stereo not drawn), for which the inhibition is 7.66% (inactive).
As to `Cc1cc(C)nc(S/C=C/C(=O)c2ccccc2)n1`, the inhibition was 54% (active).
For the molecule `CC(=O)c1ccc(NC(=O)C(C)OC(=O)c2ccc(NS(=O)(=O)c3ccc4[nH]c(=O)[nH]c4c3)cc2)cc1` (stereo not drawn), the inhibition was -12.5% (inactive).
Take `O=C(Nc1ccccc1Cl)/C(Cl)=C(\Cl)S(=O)c1ccccc1` (stereo not drawn): the inhibition was 86.9% (active).
On to `CN1CCN(c2ccncc2S(=O)(=O)N2CCCC2)CC1`, for which the inhibition was -13.2% (inactive).
With `Cc1ccc(NC(=O)C2CC(=O)N(c3ccc4c(c3)OCCO4)C2)cc1S(=O)(=O)N1CCCCCC1` (stereo not drawn), the inhibition was 29.1% (inactive).
For the molecule `Cc1ccc(S(=O)(=O)N(C)c2nc3ccccc3n3c(C(C)C)nnc23)cc1`, the inhibition is 6.76% (inactive).
Consider `Cc1ccccc1NC(=O)C1CCN(C(=O)NC2CCCCC2)CC1`, for which the inhibition was -10.7% (inactive).
As to `CSc1ncccc1C(=O)Nc1nc2ccc(F)cc2s1`, the inhibition is 54.6% (active).
For `COc1ccc(OC)c(CCNC(=O)CCn2ccc3cc(S(=O)(=O)N4CCCC4)ccc32)c1`, the inhibition is -2.42% (inactive).
As for `Clc1cccc(N=C2NN=C(c3ccc4c(c3)OCCO4)CS2)c1`, the inhibition was 66.2% (active).
Consider `CC1(C)N=C(N)NC(Nc2ccc(Cl)cc2)=N1`, for which the inhibition is -5.09% (inactive).
In the case of `COc1ccccc1/C=C/CN1CCC(CO)(Cc2ccccc2)CC1`, the inhibition was -1.26% (inactive).
On to `CCOC(=O)c1c(C)[nH]c2c1-c1ccccc1C(=O)C2=O`, for which the inhibition is 63.1% (active).
Turning to `CC(C)(C)c1ccc(Oc2ccc(N)cc2)cc1`, the inhibition is 86.2% (active).
Regarding `O=C(c1ccc2c(c1)C(=O)N(Cc1ccncc1)C2=O)N1CCN(S(=O)(=O)c2ccc(OC(F)(F)F)cc2)CC1`, the inhibition is 0.85% (inactive).
As to `COCCNC(=O)CN1C(=O)CSc2ncccc21`, the inhibition was -20.5% (inactive).
As to `COc1cccc(NC(=O)N(C)C[C@@H]2Oc3ncc(Br)cc3C(=O)N([C@@H](C)CO)C[C@H]2C)c1`, the inhibition is -0.54% (inactive).
In the case of `C=C(C)CNC(=O)c1ccc(OC2CCN(C(=O)COC)CC2)cc1`, the inhibition is -21.5% (inactive).
With `Cc1ccc(N(C(=O)C(F)(F)F)C(C(=O)NC2CCCCC2)c2ccncc2)cc1C` (stereo not drawn), the inhibition is -2.62% (inactive).
The same measure for `C[C@H](CO)N1C[C@H](C)[C@H](CN(C)C(=O)Nc2ccc3c(c2)OCO3)Oc2ncc(Br)cc2C1=O`: 6.4% (inactive); for `CCC[C@H]1CCCC/C=C\CCCC(=O)OCCN1C(=O)OC(C)(C)C`: 12.2% (inactive); for `CN1CCN(S(=O)(=O)c2cccc(C(=O)Nc3cccc(S(N)(=O)=O)c3)c2)CC1`: 14.3% (inactive).
Turning to `Cc1ccc(C)c(Cn2nnc3c(=O)[nH]c(C(=O)Nc4ccc(F)cc4)nc32)c1`, the inhibition is 30.7% (inactive).
Consider `Cn1cc(CNC(=O)c2ccc(OC3CCN(Cc4ccccn4)CC3)cc2)cn1`, for which the inhibition was -10.1% (inactive).
The same measure for `O=C(O)CN1c2cccc3cccc(c23)S1(=O)=O`: 18% (inactive); for `S=C(NCc1ccco1)Nc1ccc2c(c1)OCCO2`: 8.28% (inactive).
`CN(C)S(=O)(=O)c1ccc2oc(SCC(=O)Nc3ccccc3F)nc2c1`: the inhibition is -36.4% (inactive).
The same measure for `O=c1cc(O)c(-c2cccc(C(F)(F)F)c2)c(Cl)[nH]1`: -14.8% (inactive).
The same measure for `O=c1c2c(nc3cc(-c4cccc(Cl)c4)[nH]n13)CCCC2`: 59.5% (active); for `NC1=CC(=O)C(=O)c2cccnc21`: -15.9% (inactive); for `CCCNC(=O)c1cc(C2CCCCN2S(=O)(=O)c2ccc(C#N)cc2)on1` (stereo not drawn): -10.6% (inactive).
The figure for `O=C(COC(=O)c1ccc(O)cc1O)c1ccc2c(c1)OCCO2` is 1.99% (inactive); for `O=C(CN(Cc1ccccc1)C(=O)CCC(=O)Nc1ccccn1)NCCc1ccccc1` it is -13.3% (inactive).
In the case of `O=C(CN1CCOCC1)Nc1c(Cl)cc(Cl)cc1Cl`, the inhibition is -5.43% (inactive).
For `O=C(O)c1cccnc1Sc1ncnc2sc3c(c12)CCC3`, the inhibition is 10.5% (inactive).
Regarding `Cc1noc(C)c1C(=O)NCC1COc2ccccc2O1` (stereo not drawn), the inhibition was 7.74% (inactive).
The figure for `O=C(/C=C/c1cnc2ccccc2n1)NC1CCCCCC1` is -49.1% (inactive).
The same measure for `OC1CCCN(c2ncnc3c2nnn3Cc2c(F)cccc2Cl)C1` (stereo not drawn): -10.3% (inactive).
The same measure for `OC[C@@H]1CN(Cc2ccncc2)C[C@H](n2cnc3c(N4CCN(c5ccccc5)CC4)ncnc32)O1`: 37.7% (inactive); for `COc1ccc(/C(N)=N/OC(=O)Cc2ccccc2)cc1`: -56.1% (inactive); for `NC(=O)c1cc(S(=O)(=O)N2CCCC2)ccc1OCc1ccc(F)cc1`: -16.9% (inactive).
`CC12CCC(=O)C=C1CCC1C2C(O)CC2(C)C1CCC2(O)C(O)CO` (stereo not drawn): the inhibition was 1.9% (inactive).
For `Cc1cnc(CN(C)C(=O)CC2C(=O)NCCN2Cc2cccc(F)c2F)[nH]1` (stereo not drawn), the inhibition was 3.88% (inactive).
Turning to `N/C(=N\OC(=O)CCC1CCCCC1)c1ccccn1`, the inhibition was -40.4% (inactive).
Consider `CCOc1ccc(/C=C(/NC(=O)c2ccccc2)C(=O)NCCC(=O)O)cc1`, for which the inhibition was 4.42% (inactive).
For the molecule `OC[C@@H]1CN(Cc2ccc(F)cc2)C[C@H](n2cnc3c(NC4CCCC4)ncnc32)O1`, the inhibition is -11.8% (inactive).
Take `Cc1cc(=O)c2ccc(NC(=O)c3ccccc3)cc2[nH]1`: the inhibition was -14.4% (inactive).
The figure for `CCOC(=O)Cn1c(O)c(N=NC(=O)CNC(=O)Cc2ccccc2)c2ccccc21` is -7.61% (inactive).
As for `Cc1ccc(C(=O)OC(C)CN2CCOCC2)cc1` (stereo not drawn), the inhibition is -24.8% (inactive).
As for `S=C(NCCCc1cnc[nH]1)NCCCN(Cc1ccc(Cl)c(Cl)c1)c1ccc(Br)cn1`, the inhibition is 8.84% (inactive).
The figure for `O=C(NCCN1CCOCC1)c1ccc(/C=C2\Sc3ccccc3N(Cc3ccc(F)cc3)C2=O)cc1` is 51% (active); for `O=C1/C(=C\Nc2ccccc2)CCN1c1ncccn1` it is -49.4% (inactive).
Consider `COC(=O)c1cc2c(ccn2C)n1C`, for which the inhibition is 0.05% (inactive).
As to `O=C(COc1ccc2c3c(c(=O)oc2c1)CCC3)NC1CCCCC1`, the inhibition is -1.91% (inactive).
For `COc1ccc(CNC(=O)C2CCN(S(=O)(=O)N3CCOCC3)CC2)cc1`, the inhibition is 7% (inactive).
On to `O=C1c2ccccc2C(=O)N1CCC(c1ccccc1)c1ccco1` (stereo not drawn), for which the inhibition is -65.2% (inactive).
As for `CC(OC(=O)c1ccccc1NCCO)C(=O)Nc1ccnn1C(C)C` (stereo not drawn), the inhibition was 4.88% (inactive).
For `COc1ccc(N2CC(C)Cn3c2nc2c3c(=O)n(Cc3ccccc3F)c(=O)n2C)c(OC)c1` (stereo not drawn), the inhibition is 24.4% (inactive).
In the case of `COc1ccc(CNS(=O)(=O)c2ccc(-c3cnc(C4CC4)o3)cc2)cc1`, the inhibition was 26% (inactive).
With `COc1cccc(C(=O)N2CCC(n3nccc3NC(=O)C3CCOC3)CC2)c1` (stereo not drawn), the inhibition is -1.36% (inactive).

One may read the inhibition as the relative decrease from the control value, in per cent.
